PubChem BioAssay (EPA / NIEHS)
The source holds several records for some structures; these can differ, active in one and inactive in another. The source made the active and inactive calls. The calls were made as follows: active = hit-call score of the fitted dose curve at least 0.9, where 1 is the maximum; inactive = score below 0.9.

What was measured:
[1] = target: Bile acid receptor (Homo sapiens) (UniProt Q96RI1); test: ATG_IR1_CIS: Attagene CIS-FACTORIAL HepG2 Assay for human Nuclear Receptor Subfamily 1 Group H Member 4 (NR1H4), IR1 submotif (AID 2282946); settings: IR1 reporter transcription, actives raise or lower the signal
Sequence of Bile acid receptor (Homo sapiens) (Q96RI1 whole entry, looked up): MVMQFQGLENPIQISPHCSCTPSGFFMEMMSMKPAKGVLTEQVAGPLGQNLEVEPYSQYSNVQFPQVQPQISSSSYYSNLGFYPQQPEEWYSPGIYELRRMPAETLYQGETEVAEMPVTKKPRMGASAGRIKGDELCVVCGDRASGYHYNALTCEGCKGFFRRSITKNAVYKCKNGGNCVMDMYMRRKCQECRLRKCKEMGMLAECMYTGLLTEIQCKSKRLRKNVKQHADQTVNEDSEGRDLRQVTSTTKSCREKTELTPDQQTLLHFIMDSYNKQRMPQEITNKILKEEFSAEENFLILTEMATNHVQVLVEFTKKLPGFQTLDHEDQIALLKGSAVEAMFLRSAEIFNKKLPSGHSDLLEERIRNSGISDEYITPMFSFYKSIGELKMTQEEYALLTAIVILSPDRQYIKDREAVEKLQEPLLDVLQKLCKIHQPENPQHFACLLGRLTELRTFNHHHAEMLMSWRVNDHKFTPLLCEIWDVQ
How it was run: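 Readout: reporter transcript levels by RT-PCR with fluorescent capillary electrophoresis, from HepG2 cells transiently transfected with multiplexed cis-regulated reporters and dosed 24 h. Gain- or loss-of-signal fitted versus DMSO negative control.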

[2] = ATG_GRE_CIS: Attagene CIS-FACTORIAL HepG2 Assay for human Glucocorticoid Response Elements (GRE) (AID 2282947); settings: HepG2 GRE cis-reporter, Attagene multiplex mRNA; actives raise or lower the signal
How it was run: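 Cells (HepG2) bearing transfected cis-promoter reporter transcription units were treated with chemical for 24 hours. Reporter mRNA was measured via RT-PCR with capillary electrophoresis, and activity was fitted in both directions relative to DMSO.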

[3] = ATG_ISRE_CIS: Attagene CIS-FACTORIAL HepG2 Assay for human Interferon Regulatory Factor 1 (IRF1) binding to an Interferon-Stimulated Response Element (ISRE) (AID 2282948); settings: HepG2 ISRE cis-reporter (Attagene), mRNA transcription readout; actives raise or lower the signal
How it was run: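 Endogenous transcription factor activity read as reporter transcript abundance via RT-PCR and capillary electrophoresis. HepG2 cells transiently transfected, 24 h chemical exposure. Gain or loss fitted against DMSO baseline.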

[4] = ATG_M_32_CIS: Attagene CIS-FACTORIAL HepG2 Assay for M32 Transcription Factor (Internal Marker) (AID 2282949); settings: HepG2 Attagene cis-factorial M32 reporter, mRNA; actives raise or lower the signal;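 also: background control marker of the multiplexed CIS panel rather than a real target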
How it was run: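 HepG2 transfectants (cis-regulated reporter transcription units) dosed 24 h. Reporter mRNA by RT-PCR plus CE, analysed as gain or loss relative to DMSO.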

[5] = ATG_M_06_CIS: Attagene CIS-FACTORIAL HepG2 Assay for M06 Transcription Factor (Internal Marker) (AID 2282950); settings: HepG2 Attagene CIS-FACTORIAL M06 internal marker reporter; actives raise or lower the signal
How it was run: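 Cells (HepG2, transiently carrying cis-driven reporter units) receive chemical for 24 h before RNA isolation. Reporter cDNA is PCR-amplified, FAM-labelled by primer extension, HpaI-digested and sized on a capillary analyser.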

[6] = target: Hypoxia-inducible factor 1-alpha (Homo sapiens) (UniProt Q16665); test: ATG_HIF1a_CIS: Attagene CIS-FACTORIAL HepG2 Assay for human Hypoxia Inducible Factor 1 (HIF1A) (AID 2282951); settings: HepG2 Attagene cis-factorial HIF1a reporter transcription; actives raise or lower the signal
Sequence of Hypoxia-inducible factor 1-alpha (Homo sapiens) (Q16665 whole entry, looked up): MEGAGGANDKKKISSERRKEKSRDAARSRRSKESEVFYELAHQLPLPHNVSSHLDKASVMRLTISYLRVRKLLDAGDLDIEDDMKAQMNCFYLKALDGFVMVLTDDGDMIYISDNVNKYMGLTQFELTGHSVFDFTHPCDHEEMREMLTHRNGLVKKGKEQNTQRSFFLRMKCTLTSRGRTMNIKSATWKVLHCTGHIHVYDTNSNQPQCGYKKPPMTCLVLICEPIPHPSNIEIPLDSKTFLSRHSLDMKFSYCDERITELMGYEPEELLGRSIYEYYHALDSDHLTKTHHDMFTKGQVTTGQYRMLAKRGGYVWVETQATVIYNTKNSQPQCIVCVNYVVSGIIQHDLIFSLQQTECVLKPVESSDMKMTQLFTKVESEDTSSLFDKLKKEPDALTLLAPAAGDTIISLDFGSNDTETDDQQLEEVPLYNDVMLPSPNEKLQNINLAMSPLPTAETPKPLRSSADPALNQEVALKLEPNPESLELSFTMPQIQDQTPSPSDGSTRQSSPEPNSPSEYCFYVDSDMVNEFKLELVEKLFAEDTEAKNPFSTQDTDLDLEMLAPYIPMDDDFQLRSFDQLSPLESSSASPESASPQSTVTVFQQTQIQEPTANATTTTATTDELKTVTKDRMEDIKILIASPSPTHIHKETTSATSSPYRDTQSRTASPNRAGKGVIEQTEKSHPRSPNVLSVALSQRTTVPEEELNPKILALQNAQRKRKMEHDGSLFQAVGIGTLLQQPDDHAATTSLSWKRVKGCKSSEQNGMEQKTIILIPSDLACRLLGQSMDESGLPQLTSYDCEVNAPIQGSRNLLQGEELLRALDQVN
How it was run: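 HepG2 cells transiently transfected with multiplexed cis-promoter reporter units; reporter mRNA read 24 h after dosing by RT-PCR, 6-FAM primer-extension labelling, HpaI digestion and capillary electrophoresis. Bidirectional fit versus DMSO baseline.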

[7] = target: Hepatocyte nuclear factor 6 (Homo sapiens) (UniProt Q9UBC0); test: ATG_HNF6_CIS: Attagene CIS-FACTORIAL HepG2 Assay for human Hepatocyte Nuclear Factor 6 (HNF6) (AID 2282952); settings: HepG2 Attagene cis-factorial HNF6 reporter transcription; actives raise or lower the signal
Sequence of Hepatocyte nuclear factor 6 (Homo sapiens) (Q9UBC0 whole entry, looked up, the tested form may be a part): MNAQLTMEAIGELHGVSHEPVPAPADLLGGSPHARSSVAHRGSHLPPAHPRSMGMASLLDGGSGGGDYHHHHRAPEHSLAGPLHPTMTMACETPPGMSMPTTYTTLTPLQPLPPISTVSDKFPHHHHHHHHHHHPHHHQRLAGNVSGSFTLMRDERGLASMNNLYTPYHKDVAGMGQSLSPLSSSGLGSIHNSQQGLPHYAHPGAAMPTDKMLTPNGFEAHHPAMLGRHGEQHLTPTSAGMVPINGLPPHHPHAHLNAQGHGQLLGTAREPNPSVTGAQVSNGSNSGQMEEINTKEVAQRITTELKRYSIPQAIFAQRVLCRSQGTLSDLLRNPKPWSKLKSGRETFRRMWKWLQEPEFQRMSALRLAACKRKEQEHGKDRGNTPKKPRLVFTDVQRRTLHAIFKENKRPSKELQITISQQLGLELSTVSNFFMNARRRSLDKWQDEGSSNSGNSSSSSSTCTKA
How it was run: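 Twenty-four-hour chemical treatment of reporter-transfected HepG2 cells precedes RNA isolation, DNase-treated reverse transcription and PCR of reporter sequences. Labelled fragments are sized by capillary electrophoresis and fitted bidirectionally versus DMSO.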

[8] = target: Heat shock factor protein 1 (Homo sapiens) (UniProt Q00613); test: ATG_HSE_CIS: Attagene CIS-FACTORIAL HepG2 Assay for human Heat Shock Transcription Factor 1 (HSE) (AID 2282953); settings: HepG2 HSE cis-reporter, Attagene RNA transcription; actives raise or lower the signal
Sequence of Heat shock factor protein 1 (Homo sapiens) (Q00613 whole entry, looked up): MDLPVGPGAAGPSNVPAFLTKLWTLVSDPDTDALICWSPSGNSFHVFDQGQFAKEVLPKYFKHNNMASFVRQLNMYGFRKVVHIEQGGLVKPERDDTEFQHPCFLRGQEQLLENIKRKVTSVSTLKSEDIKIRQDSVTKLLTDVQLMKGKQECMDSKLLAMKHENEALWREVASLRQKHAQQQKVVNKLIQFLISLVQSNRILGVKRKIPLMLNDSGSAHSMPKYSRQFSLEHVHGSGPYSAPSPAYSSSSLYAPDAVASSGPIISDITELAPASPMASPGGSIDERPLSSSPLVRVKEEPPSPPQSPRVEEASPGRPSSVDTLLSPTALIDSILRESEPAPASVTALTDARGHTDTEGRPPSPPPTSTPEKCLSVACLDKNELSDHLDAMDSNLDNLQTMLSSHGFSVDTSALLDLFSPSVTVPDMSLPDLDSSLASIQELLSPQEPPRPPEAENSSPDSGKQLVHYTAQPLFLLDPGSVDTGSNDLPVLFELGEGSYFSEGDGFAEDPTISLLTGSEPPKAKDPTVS
How it was run: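 Liver-derived HepG2 cells carry transiently introduced multiple reporter units governed by cis promoters. Reporter RNA measured 24 h post-dose through reverse transcription, PCR amplification, fluorescent labelling and capillary electrophoresis, normalised to DMSO.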

[9] = ATG_MRE_CIS: Attagene CIS-FACTORIAL HepG2 Assay for human Metal Responsive Element (MRE) (AID 2282954); settings: HepG2 MRE cis-reporter transcription, Attagene multiplex; actives raise or lower the signal
How it was run: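 Cells were transfected with cis-promoter reporter transcription units, then dosed for 24 h. RNA was reverse-transcribed, amplified, fluorescently labelled and resolved by capillary electrophoresis, and activity was fitted in both directions relative to DMSO.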

[10] = ATG_PBREM_CIS: Attagene CIS-FACTORIAL HepG2 Assay for human Phenobarbital-responsive Enhancer Module (PBREM) (AID 2282955); settings: HepG2 PBREM cis-reporter, Attagene multiplexed transcription; actives raise or lower the signal
How it was run: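 HepG2 cells transiently transfected with multiple cis-regulated reporter transcription units; endogenous factor activity at the PBREM element measured as reporter mRNA 24 h after dosing, via RT-PCR and capillary electrophoresis of fluorescent fragments; bidirectional fitting versus DMSO.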

[11] = target: Paired box protein Pax-6 (Homo sapiens) (UniProt P26367); test: ATG_Pax6_CIS: Attagene CIS-FACTORIAL HepG2 Assay for human Paired Box 6 (PAX6) (AID 2282956); settings: HepG2 CIS-FACTORIAL PAX6 reporter transcription, RNA readout; actives raise or lower the signal
Sequence of Paired box protein Pax-6 (Homo sapiens) (P26367 whole entry, looked up): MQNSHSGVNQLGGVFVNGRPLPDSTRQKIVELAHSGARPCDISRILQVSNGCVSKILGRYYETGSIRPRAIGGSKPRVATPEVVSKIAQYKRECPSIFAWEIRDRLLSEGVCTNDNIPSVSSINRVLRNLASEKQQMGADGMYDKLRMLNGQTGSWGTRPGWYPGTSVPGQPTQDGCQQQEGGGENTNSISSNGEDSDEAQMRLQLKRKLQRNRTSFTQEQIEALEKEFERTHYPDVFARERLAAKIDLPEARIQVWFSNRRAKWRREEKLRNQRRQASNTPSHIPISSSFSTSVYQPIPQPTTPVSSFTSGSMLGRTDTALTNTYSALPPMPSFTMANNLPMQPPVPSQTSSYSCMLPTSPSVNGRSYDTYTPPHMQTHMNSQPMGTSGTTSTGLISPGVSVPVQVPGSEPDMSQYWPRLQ
How it was run: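 Read-out is reporter transcript level, measured by RT-PCR with fluorescent primer extension and capillary electrophoresis after 24 h dosing of transfected HepG2 cells. Activity in either direction fitted relative to DMSO control.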

[12] = ATG_PPRE_CIS: Attagene CIS-FACTORIAL HepG2 Assay for human Peroxisome Proliferator-activated Response Element (PPRE) (AID 2282958); settings: HepG2 PPRE cis-element reporter, Attagene transcription factor profiling; actives raise or lower the signal
How it was run: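 HepG2 cells transiently transfected with multiplexed cis-element reporter units measure endogenous transcription factor activity. After 24 h compound exposure, reporter mRNA is quantified by RT-PCR, 6-FAM labeling, HpaI digestion and capillary electrophoresis; bidirectional fits are made against DMSO baseline.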

[13] = ATG_RORE_CIS: Attagene CIS-FACTORIAL HepG2 Assay for human RAR-related Orphan Receptor Element (RORE) (AID 2282959); settings: HepG2 Attagene cis-factorial RORE reporter, mRNA; actives raise or lower the signal
How it was run: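 HepG2 cells transiently transfected with multiple cis-element reporter transcription units, exposed to chemical for 24 h. Reporter mRNA quantified by RT-PCR, 6-FAM primer-extension labeling, HpaI digestion and capillary electrophoresis; bidirectional fit versus DMSO baseline.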

[14] = ATG_Sox_CIS: Attagene CIS-FACTORIAL HepG2 Assay for human SRY-box transcription factor (SOX) (AID 2282960); settings: HepG2 Attagene cis-factorial SOX reporter, mRNA; actives raise or lower the signal
How it was run: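 HepG2 cells transiently transfected with cis-element-driven multiple reporter transcription units, dosed 24 h; reporter mRNA measured by RT-PCR, FAM labelling, HpaI digestion and capillary electrophoresis. Bidirectional fit versus DMSO baseline.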

[15] = target: Transcription factor Sp1 (Homo sapiens) (UniProt P08047); test: ATG_Sp1_CIS: Attagene CIS-FACTORIAL HepG2 Assay for human Specificity Protein 1 (Sp1) (AID 2282961); settings: HepG2 Sp1 cis-reporter transcription, actives raise or lower the signal
Sequence of Transcription factor Sp1 (Homo sapiens) (P08047 whole entry, looked up): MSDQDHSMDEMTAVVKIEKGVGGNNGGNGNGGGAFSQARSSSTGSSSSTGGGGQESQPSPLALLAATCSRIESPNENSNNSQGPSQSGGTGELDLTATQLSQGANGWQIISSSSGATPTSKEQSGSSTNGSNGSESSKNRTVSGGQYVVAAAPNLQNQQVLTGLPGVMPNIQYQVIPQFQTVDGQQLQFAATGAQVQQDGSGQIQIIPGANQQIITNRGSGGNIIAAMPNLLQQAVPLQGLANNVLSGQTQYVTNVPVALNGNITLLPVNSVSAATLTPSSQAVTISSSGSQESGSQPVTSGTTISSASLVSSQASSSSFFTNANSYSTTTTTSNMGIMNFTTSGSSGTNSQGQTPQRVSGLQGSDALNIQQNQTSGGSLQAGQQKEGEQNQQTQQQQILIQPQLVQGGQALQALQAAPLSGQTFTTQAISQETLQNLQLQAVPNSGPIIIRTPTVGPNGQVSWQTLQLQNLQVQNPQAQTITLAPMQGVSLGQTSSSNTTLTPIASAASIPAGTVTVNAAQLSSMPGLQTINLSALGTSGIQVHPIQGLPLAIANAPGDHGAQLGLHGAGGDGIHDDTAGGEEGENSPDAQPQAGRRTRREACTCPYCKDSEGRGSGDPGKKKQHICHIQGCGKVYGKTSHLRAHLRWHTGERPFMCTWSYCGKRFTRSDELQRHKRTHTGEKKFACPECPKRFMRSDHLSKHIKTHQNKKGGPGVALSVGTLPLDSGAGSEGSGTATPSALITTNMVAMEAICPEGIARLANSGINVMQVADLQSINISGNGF
How it was run: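 HepG2 cells transiently transfected with multiple reporter transcription units driven by cis-regulatory elements; Sp1-responsive reporter mRNA measured 24 h after dosing by RT-PCR and capillary electrophoresis fluorescence, fitted bidirectionally against DMSO baseline.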

[16] = ATG_SREBP_CIS: Attagene CIS-FACTORIAL HepG2 Assay for human Sterol Regulatory Element Binding (SREBP) (AID 2282962); settings: HepG2 Attagene cis-factorial SREBP reporter, mRNA; actives raise or lower the signal
How it was run: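 Endogenous SREBP activity read as cis-element-driven reporter transcript in transiently transfected HepG2, 24 h post-dosing; quantified via RT-PCR plus capillary electrophoresis of fluorescent fragments. Gain or loss of signal fitted relative to DMSO baseline.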

[17] = target: Signal transducer and activator of transcription 3 (Homo sapiens) (UniProt P40763); test: ATG_STAT3_CIS: Attagene CIS-FACTORIAL HepG2 Assay for human Signal Transducer and Activator of Transcription 3 (STAT3) (AID 2282963); settings: HepG2, Attagene cis-factorial STAT3 reporter transcription; actives raise or lower the signal
Sequence of Signal transducer and activator of transcription 3 (Homo sapiens) (P40763 whole entry, looked up): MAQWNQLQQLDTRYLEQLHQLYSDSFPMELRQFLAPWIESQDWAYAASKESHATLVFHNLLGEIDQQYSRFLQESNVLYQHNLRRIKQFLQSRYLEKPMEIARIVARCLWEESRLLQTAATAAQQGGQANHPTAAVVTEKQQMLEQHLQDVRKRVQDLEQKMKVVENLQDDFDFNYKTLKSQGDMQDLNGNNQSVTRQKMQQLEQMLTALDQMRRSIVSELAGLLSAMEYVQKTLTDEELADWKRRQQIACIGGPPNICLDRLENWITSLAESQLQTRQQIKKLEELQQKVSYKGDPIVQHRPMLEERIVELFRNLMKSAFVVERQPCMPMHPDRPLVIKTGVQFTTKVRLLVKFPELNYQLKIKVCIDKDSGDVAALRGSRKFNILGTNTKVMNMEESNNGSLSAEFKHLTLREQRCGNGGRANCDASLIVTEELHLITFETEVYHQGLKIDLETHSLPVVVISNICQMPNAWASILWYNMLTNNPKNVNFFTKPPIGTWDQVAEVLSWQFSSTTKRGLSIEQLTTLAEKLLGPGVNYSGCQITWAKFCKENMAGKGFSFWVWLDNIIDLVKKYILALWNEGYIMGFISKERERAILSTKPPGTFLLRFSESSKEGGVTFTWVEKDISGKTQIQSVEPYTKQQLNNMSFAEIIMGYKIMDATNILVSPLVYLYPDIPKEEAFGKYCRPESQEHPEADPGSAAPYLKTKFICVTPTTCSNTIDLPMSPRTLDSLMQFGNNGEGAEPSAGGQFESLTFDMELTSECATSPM
How it was run: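 HepG2, MRTU-transfected, 24 h dosing. RNA → RT → PCR → FAM label → HpaI → CE. Bidirectional fit vs DMSO.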

[18] = ATG_TA_CIS: Attagene CIS-FACTORIAL HepG2 Assay for human TA Basal Promoter (AID 2282964); settings: HepG2 Attagene CIS-factorial TA basal promoter reporter; actives raise or lower the signal
How it was run: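 Background internal-marker endpoint from a 52-component HepG2 cis-reporter panel. Cells treated 24 h; reporter transcripts quantified via RT-PCR and CE fluorescence against DMSO baseline.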

[19] = ATG_PXRE_CIS: Attagene CIS-FACTORIAL HepG2 Assay for human Pregnane X Receptor Element (PXRE) (AID 2282957); settings: HepG2 Attagene CIS-FACTORIAL PXRE reporter, mRNA; actives raise or lower the signal
How it was run: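 Bidirectional activity, baselined to DMSO, derived from reporter mRNA fluorescence (RT-PCR plus capillary electrophoresis) in HepG2 cells bearing cis-promoter reporter units, 24 h exposure.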

[20] = ATG_TCF_b_cat_CIS: Attagene CIS-FACTORIAL HepG2 Assay for human T-Cell-Factor with beta-catenin (TCF/b-cat) (AID 2282965); settings: HepG2 TCF/beta-catenin cis-reporter transcription, actives raise or lower the signal
How it was run: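 Using capillary electrophoresis as the read-out, labelled reporter cDNA fragments from transiently transfected HepG2 were sized and quantified. Exposure lasted 24 hours; activity in either direction was referenced to DMSO.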

Measured: AC50

c1nc[nH]n1
not listed: [19] | [20]
inactive: all other assays above

CCOP(=S)(S)OCC
active: [8] 157 µM | [19] 57.5 µM
not listed: [16] | [20]
inactive: all other assays above

NC(=O)C(F)(F)C(F)(F)F
not listed: [12]
inactive: all other assays above

O=C(O)C(F)(OC(F)(F)C(F)(F)C(F)(F)F)C(F)(F)F (stereo unspecified)
inactive: [1] | [2] | [3] | [4] | [5] | [6] | [7] | [8] | [9] | [10] | [11] | [19] | [12] | [14] | [15] | [17] | [18] | [20]
active: [12] 74.8 µM

Nc1ccc([N+](=O)[O-])cc1Cl
not listed: [19]
inactive: all other assays above

FC(F)(F)c1ccc(Cl)cc1
inactive: all assays above

CCOP(=S)(OCC)SCSc1ccc(Cl)cc1
active: [10] 5.81 µM | [19] 3 µM
not listed: [12] | [20]
inactive: all other assays above
